Screening data: PubChem, National Center for Advancing Translational Sciences (NCATS)
TRPML1 inh = human mucolipin-1 channel inhibition | Q9GZU1 | TRPML1-inducible cells, Ca2+ dye fluorescence, FDSS; hits give low values; inhibition of EC80 agonist-evoked calcium signal | activity change, negative = inhibition, % (no concentration beside the values) | 390,000 tested, 0.02% active | AID 624415; in the data active = activity change below about -50%; inconclusive = between about -30% and that limit;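 also: stimulus is agonist 54-4 at its EC80 concentration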
Target sequence (Q9GZU1 whole entry, looked up): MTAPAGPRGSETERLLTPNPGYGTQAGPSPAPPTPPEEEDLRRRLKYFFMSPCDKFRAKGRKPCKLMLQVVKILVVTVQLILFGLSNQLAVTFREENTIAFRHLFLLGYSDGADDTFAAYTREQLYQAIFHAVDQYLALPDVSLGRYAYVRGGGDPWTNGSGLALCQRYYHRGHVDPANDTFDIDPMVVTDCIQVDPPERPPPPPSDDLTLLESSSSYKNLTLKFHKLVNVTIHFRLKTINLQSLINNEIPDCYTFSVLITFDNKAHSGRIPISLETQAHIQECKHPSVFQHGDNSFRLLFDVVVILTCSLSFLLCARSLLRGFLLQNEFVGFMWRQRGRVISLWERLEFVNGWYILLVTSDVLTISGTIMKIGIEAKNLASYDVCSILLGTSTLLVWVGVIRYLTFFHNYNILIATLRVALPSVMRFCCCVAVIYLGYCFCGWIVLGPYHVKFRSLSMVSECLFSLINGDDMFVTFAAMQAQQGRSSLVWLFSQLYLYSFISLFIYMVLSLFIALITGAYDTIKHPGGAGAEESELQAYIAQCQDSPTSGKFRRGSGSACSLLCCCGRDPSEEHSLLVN
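Calcium fluorescence in TRPML1-DL cells induced overnight with Tet: a 110 s read after compound pin addition, then a 110 s antagonist read after challenge with 54-4 at 4 uM final (EC80).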
TRPV1 PAM = potentiators of human vanilloid receptor 1 (TRPV1); Q8NER1; 320,000 tested, 0.02% active; potentiation, % at 8.33 µM; TRPV1-expressing cells, Fluo-8 calcium influx, capsaicin EC20 potentiation; AID 540277; in the data active = potentiation above about 80%; inconclusive = between about 30% and that limit
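Fluo-8 calcium influx in TRPV1-expressing cells, kinetic read (ex 480/em 520 nm). Compound added and read 3 min for agonist activity, followed by capsaicin at EC20 final and 2 min further read for enhancement.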
TRHR ag = agonists of human TRH receptor. P34981. TRHR cells, calcium flux fluo-8, FDSS agonist mode. activation, % at 2 µM. 360,000 tested, 0.18% active. AID 493084; in the data active = activation above about 30%
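In this calcium-flux screen, cells bearing human TRHR are dye-loaded with fluo-8, baselined for 10 cycles, then exposed to library compounds; positive kinetic calcium responses during the agonist phase mark hits, with TRH as control.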
TRPML1 ag = agonists of human TRPML1 channel. Q9GZU1. TRPML1-expressing cells, Ca2+ dye fluorescence, FDSS. activation, % (test concentration not listed). 410,000 tested, 0.12% active; in the data active = activation above about 50%; inconclusive = mostly about 30% to 49%
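In this qHTS format, compounds were pin-transferred onto Ca8-dye-loaded TRPML1-DL cells induced with Tet overnight, and intracellular Ca2+ fluorescence was recorded kinetically for 110 s after a 10 s baseline. A subsequent 4uM final 54-4 (EC80) addition followed by a second 110 s read served as the antagonist phase.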
TRHR enhancer = allosterically enhances the human TRH receptor; TRHR cells, fluo-8 calcium fluorescence, EC20 TRH enhancement; enhancement, % at 2 µM; 360,000 tested, 0.66% active; AID 493056; in the data active = enhancement above about 30%
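TRHR-expressing cells loaded with fluo-8 calcium dye were read kinetically (ex 480/em 530) during compound addition, then stimulated with an EC20 of TRH (10 nM final). Enhancement of the Gq-mediated intracellular calcium response was scored.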
TRPV1 ag = human TRPV1 agonism; activation, % at 8.33 µM; 320,000 tested, 0.19% active; AID 540275; TRPV1-expressing cells, Fluo-8 calcium influx, agonist mode; Q8NER1; in the data active = activation above about 80%; inconclusive = between about 30% and that limit
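TRPV1-expressing cells were cultured overnight at 35.5C and loaded with Fluo-8 calcium dye for 40 to 90 min at room temperature. After a 10 s baseline, compound was added and calcium influx was read kinetically for 3 min (ex 480/em 520 nm).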
Each line names hits and unclear results; the compound was inactive in the other large screens. An excerpt weighted towards active compounds, which were near 0.99% of everything screened.

CC(=O)N1CCN(c2ccc(NC(=O)c3cccc(Cl)c3Cl)cc2)CC1	none
COc1ccc2nc3c(cc2c1)Cn1c-3nc2ccccc2c1=O	none (no result: TRPV1 PAM, TRHR ag, TRHR enhancer, TRPV1 ag)
O=[S+]([O-])(c1ccc(-c2ccccc2)cc1)N1CCN([S+](=O)([O-])c2ccc3c(c2)OCCO3)CC1	none (no result: TRPML1 inh, TRPV1 PAM, TRPML1 ag, TRPV1 ag)
CCOc1ccccc1C1CC(=O)NC(SCC)=C1C#N (configuration not stated)	TRHR enhancer 34
Cc1ccc(C2C(C#N)=C(N)SC(N)=C2C#N)cc1	none
COc1ccc(/C=N/NC(=O)CO/N=C(\C)c2cccs2)cc1	none
COc1cc(/C=C2\SC(=Nc3ccc(O)cc3)NC2=O)cc(OC)c1O	TRHR ag 44
Cc1cc(C)cc(Nc2cc(C(=O)NC3CCCCC3)c3ccccc3n2)c1	none (no result: TRPV1 PAM, TRPV1 ag)
CCOc1ccc2[nH]c(=O)c(CN(CCN3CCOCC3)Cc3nnnn3C(C)(C)CC)cc2c1	TRHR enhancer 30
Cc1cc(C)cc(Nc2cc(C(=O)NC3CCC(C)CC3)c3ccccc3n2)c1 (configuration not stated)	TRHR enhancer 33 (no result: TRPV1 PAM, TRPV1 ag)
O=C(NC1=NCCS1)c1cc(Cl)ccc1Cl	TRHR enhancer 39
Cc1ccc(CN2C(=O)N/C(=C\c3ccc(N4CCOCC4)cc3)C2=O)cc1	none
COc1ccc(N2CCN(c3oc(-c4ccc(COc5cccc(C)c5)o4)nc3C#N)CC2)cc1	none (no result: TRPV1 PAM, TRPV1 ag)
COC(=O)CN1C(=O)S/C(=C/c2ccc(N3CCCCC3)o2)C1=O	TRHR ag 56, TRPV1 ag inconclusive
CCCCNC(=O)CCCCC(=O)N/N=C/c1cccc(Cl)c1	TRHR enhancer 31
CCC(C)NC(=O)C1CCN(S(=O)(=O)c2cccc3nonc23)CC1 (configuration not stated)	TRHR enhancer 31
CCC(C)c1ccc(NC(=O)N2CCOCC2)cc1 (configuration not stated)	TRPV1 ag 93
CCOC(=O)C1CCN(C(=O)c2cc(S(=O)(=O)N3CCOCC3)ccc2C)CC1	TRHR enhancer 31
COc1ccccc1N1CCN(C(=O)C(C)NC(=O)c2ccco2)CC1 (configuration not stated)	none
COCCN(C(=S)Nc1ccccc1C)C(C)c1cccnc1 (configuration not stated)	none
Cc1ccc(C(=O)N/C(=C/c2cccs2)C(=O)N2CCCCCC2)cc1	TRPV1 ag inconclusive
Cc1onc(-c2ccccc2)c1C(=O)N1CCN(C(=O)c2ccco2)CC1	TRHR enhancer 30
CCOC(=O)C1CCN(C(=O)C2COc3ccccc3C2)CC1 (configuration not stated)	none (no result: TRPV1 PAM, TRPV1 ag)
Cc1ccc(CNC(=O)c2cc3sccc3n2Cc2ccc(Cl)cc2)cc1	none (no result: TRPV1 PAM, TRPV1 ag)
CCOC(=O)COc1ccc(/C=C2/C(=O)NN(c3ccc(F)cc3)C2=O)cc1OC	TRHR enhancer 38
CCCN1C(=O)/C(=C/c2ccc(N3CCCC3)c(C)c2)NC1=S	TRPML1 ag 67 (no result: TRPV1 PAM, TRHR ag, TRHR enhancer, TRPV1 ag)
Cc1ccc2scc(N3CCN(c4ccc(F)cc4)CC3)c(=O)c2c1	TRHR enhancer 39 (no result: TRPV1 PAM, TRPV1 ag)
Cn1c(C(=O)Nc2ccc(Cl)cc2)cc2cc(Cl)ccc21	TRHR enhancer 33
CCOC(=O)C(C)Sc1ccc2nnc(-c3ccc(OCC)cc3)n2n1 (configuration not stated)	none (no result: TRPML1 inh, TRPV1 PAM, TRHR ag, TRHR enhancer, TRPV1 ag)
CCc1ccc(NC(=O)c2onc(C)c2Cl)cc1	TRPV1 ag 89
Cc1onc(-c2ccccc2)c1C(=O)N1CCCN(C(=O)c2c(-c3ccccc3)noc2C)CC1	none
COc1ccc(CN(Cc2ccccc2)C(=O)c2ccco2)cc1COc1ccc(NC(C)=O)cc1	none (no result: TRPML1 inh, TRPV1 PAM, TRHR ag, TRHR enhancer, TRPV1 ag)
CCCN1C(=O)/C(=C/c2ccc(OCC(=O)OCC)cc2)NC1=S	none
S=C(NC1CCCCC1)N1CCN(c2ncccn2)CC1	none
Cc1cc2c(s1)c1cnn(Cc3ccccc3F)c(=O)c1n2Cc1ccccc1F	none (no result: TRPML1 inh, TRPV1 PAM, TRPML1 ag, TRPV1 ag)
